According to PubChem BioAssay (NCATS):
Records with an inconclusive call do not appear. Where a call stands in place of a potency, no number is given. The source made the active and inactive calls. The call rests on the fitted dose curve; in most records, active means well fitted cell-killing curve with a large enough effect; inconclusive means small, poorly fitted or top-dose-only effect, or effect the other way; inactive means flat fitted curve, though single readings scatter.

Test system: JEG-3
Test: Primary qHTS to identify gynecologic anti-cancer compounds using libraries of approved drugs and bioactive compounds (AID 1345084); further: nearly all actives have a fitted effect of over 55% in size
Details: Gynecologic cancer cell panel viability, ATPlite luminescence, 48 h; series mostly up to 57.5 µM
Method in brief: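 Five-point cytotoxicity, 48 h drug exposure at 37 C, 5% CO2, on cells seeded 16 h beforehand. ATP content read by ATPlite luminescence.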
Potency means the concentration at half of the fitted maximal effect.

Structure (SMILES) | Potency
C/C=C(/C)C1C=CC2CC(C)CC(C)C2C1/C(O)=C1\C(=O)NC(CC(C)(O)C(=O)O)C1=O (stereo not drawn) | inactive
CS[C@]1(CO)C(=O)N2[C@H]3C(=CC=C[C@@H]3O)C[C@@]2(SC)C(=O)N1C | inactive
COc1ccc2c3c4n(c2c1)[C@@H](C=C(C)C)OOC(C)(C)C[C@@H]4N1C(=O)[C@@H]2CCCN2C(=O)[C@]1(O)[C@H]3OCC=C(C)C | inactive
CC1=CC2/C=C(\C)CCCC(O)/C=C/C(=O)OC23C(=O)NC(CC(C)C)C3C1C (stereo not drawn) | inactive
C=CC(C)(C)c1[nH]c2c(CC=C(C)C)cc(CC=C(C)C)cc2c1C[C@@H]1NC(=O)[C@H](C)NC1=O | inactive
COc1cc(O)c2c(c1)/C=C/C[C@@H](O)[C@@H](O)C(=O)CCC[C@H](C)OC2=O | inactive
CC(=O)O[C@H]1CC[C@H]2[C@@H]3CC[C@H]4CC(=O)C=C(C)[C@]4(C)[C@H]3CC[C@]12C | inactive
COc1cc(N2CCN(C)CC2)ccc1N | inactive
COCC(C(=O)OC1CC2CCC(C1)N2C)c1ccccc1 (stereo not drawn) | inactive
N#CC(O[C@@H]1O[C@H](CO)[C@@H](O)[C@H](O)[C@H]1O)c1ccccc1 (stereo partly drawn) | inactive
CC[C@H]1C2CC3[C@@H]4N(C)c5ccccc5[C@]45C[C@@H]([C@H]2[C@H]5O)N3[C@H]1O | inactive
NC(=O)c1ncn2c1CN=C(c1ccccc1Br)c1cc(F)ccc1-2 | inactive
Cc1c(N2C(=O)[C@@H]3[C@H](O)CCN3C2=O)ccc(C#N)c1Cl | inactive
CC(=O)O[C@@H]1[C@H]2CC[C@H]3[C@@](C)(O)[C@@H]4C[C@H](O)C(C)(C)[C@@]4(O)[C@H](O)C[C@@]13C[C@@]2(C)O | inactive
CC(=O)N1N=C(c2ccc(N)cc2)c2cc3c(cc2C[C@H]1C)OCO3 | inactive
COC(=O)[C@]12CCCC(C)(C)C1CCc1cc(C(C)C)c(O)c(O)c12 (stereo partly drawn) | inactive
COc1ccc(CN(C(=O)[C@@H](N)Cc2c(C)cc(C(N)=O)cc2C)[C@@H](C)c2ncc(-c3ccccc3)[nH]2)cc1C(=O)O | inactive
C=CC/C=C\C/C=C\CCCCCCCc1cc(O)cc(O)c1 | inactive
CN1C2CCC1CC(OC(=O)N1Cc3ccccc3NC1=O)C2 (stereo not drawn) | inactive

Structure (SMILES) | Potency
COC(=O)CC1CC2(C(=O)c3c(O)cccc3C2(O)C(=O)OC)C(C)O1 (stereo not drawn) | inactive
c1cncc(OC[C@@H]2CCN2)c1 | inactive
Cc1c(Cl)c(OCC(=O)N2CCN(C)CC2)nc2sc(C(=O)NC3CC3)c(N)c12 | inactive
CN1CCc2cc3c(cc2C1C1OC(=O)c2c1ccc1c2OCO1)OCO3 (stereo not drawn) | inactive
C#CCO[C@H]1CN2CCC1CC2 | inactive
CC1CCCC(O)CC(=O)Cc2cc(O)cc(O)c2C(=O)O1 (stereo not drawn) | inactive
COc1ccsc1CNCC[C@@]1(c2ccccn2)CCOC2(CCCC2)C1 | inactive
C1=C(c2cnc[nH]2)c2ccsc2CC1 | inactive
CC1=CC2(O)/C=C/C(C)(O)C(O)C(O)/C=C/C(=O)OC23C(=O)NC(CC(C)C)C3C1C (stereo not drawn) | inactive
C/C=C1/CN2CC[C@]34C(=Nc5ccc(OC)cc53)C2C[C@@H]1C4(CO)C(=O)OC (stereo partly drawn) | inactive
Cc1cccc(NC(=O)N[C@H]2CN(C)c3ccccc3C(c3ccccc3)=N2)c1 | inactive
CO[C@@H]1[C@H](O)[C@@H](O[C@@H]2C[C@H]3CC[C@@H]4C(CC[C@]5(C)[C@@H](C6=CC(=O)OC6)CC[C@]45O)[C@@]3(C)[C@H](O)C2)O[C@H](C)[C@@H]1O (stereo partly drawn) | 0.891 µM (active)
C[C@@H]1CCC/C=C/[C@H]2C[C@@H](O)C[C@@H]2[C@@H](O)/C=C/C(=O)O1 | 1 µM (active)
C[C@]12CCC(=O)C=C1CC[C@@H]1[C@@H]2[C@@H](O)C[C@]2(C)C(=O)CC[C@@H]12 | inactive
CCC(C)(O)C1(C(=O)O)COC(=O)C1 (stereo not drawn) | inactive
COC(=O)C1=COC(C)C2CN3CCC4(C(=O)Nc5ccccc54)C3CC12 (stereo not drawn) | inactive
CC1(C)C(=O)N(c2ccc(C#N)c(C(F)(F)F)c2)C(=O)N1CCCCO | inactive
O=C1N[C@@H](Cc2ccccc2)CN2CCCC[C@@H]12 | inactive
CN1C(=O)CN=C(c2ccccc2Cl)c2cc(Cl)ccc21 | inactive
